Records with an inconclusive call do not appear. Entries that show only a call come without a potency. The source made the active and inactive calls. Calls follow the shape of the full dose curve.
Experiment: p53 small molecule agonists, cell-based qHTS assay with rat liver microsomes (AID 1963578)
Settings: HCT-116 p53RE-bla, beta-lactamase ratio, 16 h; series mostly up to 66 µM
Text: U.S. Tox21 Program National Center for Advancing Translational Sciences [NCATS] Division of Preclinical Innovation [DPI] U.S. Environmental Protection Agency [EPA] National Institutes of Environmental Health Sciences [NIEHS] National Toxicology Program [NTP] U.S. Food and Drug Administration [FDA] Tox21 Assay Overview: p53, a tumor suppressor protein, is activated following cellular insult, including DNA damage and other cellular stresses. The activation of p53 regulates cell fate by inducing DNA repair, cell cycle arrest, apoptosis, or cellular senescence. The activation of p53, therefore, is a good indicator of DNA damage and other cellular stresses. […] The activation of the reporter gene under culture conditions can be detected by fluorescence intensity. This cell line was used to screen the Tox21 10K compound library in the condition of presence of rat liver microsomes and to identify agonists that activate the p53 signaling pathway after in vitro metabolic activation (Ooka et al., Archive of Toxicology 96:1975-1987, 2022).
Tox21 Assay Protocol Summary: The p53RE-bla cells were dispensed at 4,000cells/3ul/well in 1536-well black-clear bottom plates. After the assay plates were incubated at 37 C, 5% CO2 incubator for 5 hours, 23 nL of compounds dissolved in DMSO, positive controls or DMSO only was transferred to the assay plate. Following compound addition, 3 uL of rat liver microsomes (Molecular Toxicology, Boone, NC) at final concentration of 0.5 mg/mL and 1uL of Beta-Nicotinamide adenine dinucleotide 2-phosphate (NADPH) at final concentration of 0.5 mg/mL were transferred to the assay plate. The plates were incubated at 37 C for 16 hours. 1 uL of LiveBLAzer detection mixture was added to each well and the plates were incubated at room temperature in the dark for 2 h.
For `CN`, the Potency was “inactive”.
For `Cc1c([N+](=O)[O-])c(C)c([N+](=O)[O-])c(C(C)(C)C)c1[N+](=O)[O-]`, the Potency was “inactive”.
In the case of `CO/N=C(/C(=O)OC)c1ccccc1COc1ccccc1C`, the Potency is reported as “inactive”.
With `Clc1ccccc1-c1ccccc1Cl` the Potency was “inactive”.
In the case of `CC1Sc2c(C(=O)O)c(=O)c3cc(F)c(N4CCNCC4)cc3n21` (stereo not given), the Potency is reported as “inactive”.
For `O=CC(Br)(Br)Br`, the Potency was “inactive”.
For `CC(C)Br`, the Potency was “inactive”.
In the case of `Cc1ccc(N(SC(F)(Cl)Cl)S(=O)(=O)N(C)C)cc1`, the Potency is reported as “inactive”.
With `N=C(N)[Se]` the Potency was “inactive”.
With `CC(C)(C)OO` the Potency was “inactive”.
For `CCN(CCO)CCn1c(Cc2ccccc2)nc2c1c(=O)n(C)c(=O)n2C`, the Potency was “inactive”.
With `O=C(Cc1ccccc1)OCCc1ccccc1` the Potency was “inactive”.
In the case of `ClC1=C(Cl)[C@]2(Cl)[C@@H]3[C@@H](Cl)[C@H]4O[C@H]4[C@@H]3C1(Cl)C2(Cl)Cl`, the Potency is reported as “inactive”.
With `CCCCOCN(C(=O)CCl)c1c(CC)cccc1CC` the Potency was “inactive”.
For `O=C(Cl)c1ccc(Cl)cc1`, the Potency was “inactive”.
For `CC(O)C(=O)[O][Hg][c]1ccccc1` (stereo not given), the Potency was “inactive”.
In the case of `COC(N)=O`, the Potency is reported as “inactive”.
For `CN1[C@@H]2CC[C@H]1CC(OC(=O)c1cc(Cl)cc(Cl)c1)C2` (stereo not given in full), the Potency was “inactive”.
In the case of `COCC(C)N(C(=O)CCl)c1c(C)csc1C` (stereo not given), the Potency is reported as “inactive”.
With `N#C/C=C/c1ccccc1` the Potency was “inactive”.
In the case of `COC(=O)c1cc(Oc2ccc(Cl)cc2Cl)ccc1[N+](=O)[O-]`, the Potency is reported as “inactive”.
For `CN[C@@H](C)[C@H](O)c1ccccc1`, the Potency was “inactive”.
In the case of `C[C@H](CN1CCOCC1)C(C(=O)N1CCCC1)(c1ccccc1)c1ccccc1`, the Potency is reported as “inactive”.
For `c1ccc2c(c1)OCC(C1=NCCN1)O2` (stereo not given), the Potency was “inactive”.
For `CCCCc1ccc(O)cc1`, the Potency was “inactive”.
For `CC(C)OC(=O)C(O)(c1ccc(Cl)cc1)c1ccc(Cl)cc1`, the Potency was “inactive”.
With `N#CN=C1SCCN1Cc1ccc(Cl)nc1` the Potency was “inactive”.
With `COc1ccc2c(c1OC)CN1CCc3cc4c(cc3C1C2)OCO4` (stereo not given) the Potency was “inactive”.
With `CCCCOC(=O)[C@@H](C)Oc1ccc(Oc2ccc(C#N)cc2F)cc1` the Potency was “inactive”.
For `NC(=O)CS(=O)C(c1ccccc1)c1ccccc1` (stereo not given), the Potency was “inactive”.
For `CC1(C(=O)Nc2ccc(O)c(Cl)c2Cl)CCCCC1`, the Potency was “inactive”.
In the case of `Cc1ccc(-c2c(Cl)nc(C#N)n2S(=O)(=O)N(C)C)cc1`, the Potency is reported as “inactive”.
For `C=CC(=C)C`, the Potency was “inactive”.
For `O=[N+]([O-])c1cccc2cccnc12`, the Potency was “inactive”.
With `C=CC(=O)N(C)C` the Potency was “inactive”.
In the case of `CC(C)[C@H](C(=O)OC(C#N)c1cccc(Oc2ccccc2)c1)c1ccc(OC(F)F)cc1` (stereo not given in full), the Potency is reported as “inactive”.
With `NC(=S)C(N)=S` the Potency was “inactive”.
In the case of `C(COCC1CO1)OCC1CO1` (stereo not given), the Potency is reported as “inactive”.
In the case of `II`, the Potency is reported as “inactive”.
With `CN1C(=O)[C@@H](NC(=O)c2cc3ccccc3[nH]2)N=C(c2ccccc2)c2ccccc21` the Potency was “inactive”.
